# In PubChem BioAssay (NCI):
# This is part of a sample that, as a whole, favours compounds with a hit. Of some 83,000 tested, about 20% had one in any assay.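 Cell lines were cultured in 96-well plates, exposed to a single compound concentration, and assessed for percent growth 48 hours later.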 A number with no mark means an inactive call. Active and inactive are the calls of the source. The calls were made as follows: active = growth percent below 10; inactive = the rest.
# System: MDA-MB-468 breast
# Assay: NCI-60 one-dose screen, 48 h (100 = growth as untreated, 0 = no growth, -100 = all killed)
# Settings: 10 µM unless noted
row,SMILES,growth
1,O=C(C[n+]1ccnc2ccccc21)c1ccc(O)c(O)c1,3.88% (active)
2,CC[C@H](C)[C@H](NC(=O)[C@@H](N)CCC(N)=O)C(=O)N[C@@H](Cc1ccc(O)cc1)C(=O)N[C@@H](CCCCN)C(=O)N[C@@H](CCCCN)C(=O)N[C@@H](Cc1ccc(O)cc1)C(=O)N[C@@H](CCCNC(=N)N)C(=O)N[C@H](C(=O)N[C@@H](Cc1c[nH]c2ccccc12)C(=O)N[C@@H](Cc1ccc(O)cc1)C(=O)N[C@@H](CCCNC(=N)N)C(=O)N[C@@H](CCCCN)C(=O)N[C@@H](C)C(=O)N[C@@H](Cc1c[nH]c2ccccc12)C(=O)N[C@@H](CCCCN)C(=O)N[C@H](C(=O)N[C@@H](CC(C)C)C(=O)NCC(=O)N[C@@H](CCCCN)C(=O)N[C@H](C(N)=O)C(C)C)C(C)C)[C@@H](C)O,44.6%
3,O=C1Nc2ccccc2/C1=C/c1ccc(COCC2CO2)n1-c1ccc(O)cc1 (stereo not given),95.9%
4,Oc1ccc(N=Nc2ccc(N=Nc3ccccc3)cc2)cc1,83.1%
5,O=C(OCCCCOC(=O)n1cnc2ccccc21)n1cnc2ccccc21,112%
